HT1080 IDH1KD tx: HT-1080 IDH1 knockdown cell toxicity (counter line); Potency, µM (titrated, usually from 46.1 µM), for the others: at the highest dose activity, negative = toxicity, most hits filed as cytotoxic; hit rate 2% among 360,000; HT-1080 IDH1 knockdown viability, ATP luminescence, 48 h; AID 686971;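 further: potency means the concentration at half of the fitted maximal effect; 0% = DMSO wells and -100% = cell-free medium wells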
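In this qHTS, HT-1080 cells depleted of IDH1 are exposed for 48 h at 37 °C to compound titrations. Toxicity is scored from CellTiter-Glo luminescence, with DMSO as full viability and medium alone as none.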
DT40 TDP1 no CPT: qHTS for Inhibitors of human tyrosyl-DNA phosphodiesterase 1 (TDP1): qHTS in cells in absence of CPT; DT40 Tdp1-/- hTDP1 cells, no CPT, ATP luminescence, 48 h; Potency, µM (titrated, usually from 46.2 µM), for inactives: top-dose activity change, negative = growth inhibition, most hits filed as inhibitors; hit rate 15% among 420,000; AID 686978, 2013; further: potency means the concentration at half of the fitted maximal effect; nearly all actives have a fitted effect of over 55% in size
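Chicken DT40 Tdp1-/- cells stably complemented with human TDP1 were seeded at 400 cells/well with DMSO in place of 20 nM camptothecin. After compound pinning, cells grew at least 48 hr at 37 °C; viability read by CellTiter-Glo luminescence.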
DT40 TDP1 CPT: DT40-hTDP1 cell growth loss with CPT. Potency, µM (titrated, usually from 46.2 µM), for the others: top-dose activity change, negative = growth inhibition, usual class: inhibitors. hit rate 12% among 420,000. chicken DT40 Tdp1-/-;hTDP1 cells + 20 nM CPT, ATP luminescence, 48 h. AID 686979; further: potency means the concentration at half of the fitted maximal effect; nearly all actives have a fitted effect of over 55% in size
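Chicken DT40 Tdp1-/- cells stably complemented with human TDP1 were seeded at 400 cells/well in medium containing 20 nM camptothecin, exposed to pin-transferred compounds, and grown at 37 °C for at least 48 hr. Viability was read as ATP luminescence.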
IL1B secr inh: blocks inflammasome-driven IL-1 beta release. THP-1 LPS/ATP IL-1B secretion, AlphaLISA, 16 h; stronger effect = lower value. activity change, % at 57.5 µM. hit rate 4.7% among 360,000. AID 743279; in the data active means activity change below about -50%; inconclusive means mostly about -30% to -49%
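Secreted IL-1B measured by AlphaLISA bead assay after 16 h compound exposure of THP-1 cells; compounds (final up to 57.5 uM) added 1 h before LPS (250 ng/mL) and ATP (1.25 mM) stimulation; lower signal means less secretion.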
HT1080NT lethal: kills 2HG-producing HT-1080-NT fibrosarcoma cells; HT-1080-NT fibrosarcoma viability, CellTiter-Glo ATP luminescence, 48 h; Potency, µM (titrated, usually from 46.1 µM), for the others: top-dose activity, negative = less viability, usual class: cytotoxic; hit rate 1.6% among 360,000; AID 686970;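 further: NT is the 2HG producing partner of a matched IDH1 knockdown line; potency means the concentration at half of the fitted maximal effect; 0% = DMSO-treated cells and -100% = media-only wells without cells; nearly all actives have a fitted effect of over 55% in size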
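Viability of the 2HG-overproducing fibrosarcoma line after 48 hours of compound exposure at 37 degrees C was determined by luminescence with CellTiter-Glo, and concentration-effect curves were then fitted and categorized.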
12-LOX inh: blocks human arachidonate 12S-lipoxygenase. purified 12hLO, xylenol orange hydroperoxide absorbance. Potency, µM (series often up to 108 µM), for inactives: at the highest dose activity change, negative = inhibition, actives largely listed as inhibitors. P18054. hit rate 1.1% among 580,000. AID 1671190; further: potency means the concentration at half of the fitted maximal effect
Target sequence (P18054 whole entry, looked up): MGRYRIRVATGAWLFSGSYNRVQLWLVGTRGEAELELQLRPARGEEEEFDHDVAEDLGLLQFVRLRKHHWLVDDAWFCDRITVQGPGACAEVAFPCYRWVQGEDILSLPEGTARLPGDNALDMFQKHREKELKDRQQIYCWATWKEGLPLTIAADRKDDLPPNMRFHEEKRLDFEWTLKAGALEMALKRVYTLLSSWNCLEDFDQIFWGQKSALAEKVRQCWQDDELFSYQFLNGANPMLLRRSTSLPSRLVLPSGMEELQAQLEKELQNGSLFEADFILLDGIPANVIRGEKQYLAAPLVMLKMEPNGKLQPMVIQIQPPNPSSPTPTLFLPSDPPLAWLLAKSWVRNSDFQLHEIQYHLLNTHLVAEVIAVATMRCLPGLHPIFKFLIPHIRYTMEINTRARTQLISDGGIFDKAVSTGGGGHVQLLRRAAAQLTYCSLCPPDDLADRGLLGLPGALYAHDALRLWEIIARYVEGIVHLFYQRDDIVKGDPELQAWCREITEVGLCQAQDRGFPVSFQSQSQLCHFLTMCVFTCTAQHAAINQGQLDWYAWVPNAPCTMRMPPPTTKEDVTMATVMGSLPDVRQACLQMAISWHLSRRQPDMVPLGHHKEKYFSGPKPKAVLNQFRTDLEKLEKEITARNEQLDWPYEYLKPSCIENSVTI
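Hydroperoxide product was detected by ferrous iron/xylenol orange as the 573 to 405 nm absorbance ratio. Arachidonic acid at 40 uM (final) was turned over for 30 min at room temperature by 150 nM human 12hLO, pH 7.0 Hepes buffer, after 15 min compound preincubation.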
* hit, by the source's call; ? = inconclusive; / = not tested or not shown; [ ] = remark or other dose. This excerpt belongs to a sample that is enriched for hits. Unless noted, the call rests on the fitted dose curve; in most records, active means well fitted curve in the direction sought with a large enough effect; inconclusive means small, poorly fitted or top-dose-only effect, or another doubt; inactive means no such curve, though single readings can be large; an effect the other way counts as inactive or inconclusive. Unless noted, on the % scale 0 is the no-effect control and ±100 the full control effect.

SMILES	HT1080 IDH1KD tx	DT40 TDP1 no CPT	DT40 TDP1 CPT	IL1B secr inh	HT1080NT lethal	12-LOX inh
O=C(COc1ccccc1)N1CCN(C(=O)c2cccs2)CC1	-0.1%	-14.5%	-15.4%	6.1	0.5%	0.0%
Cc1nc2c(-c3ccc(F)cc3)c(C)nn2c(C)c1CCC(=O)N1CCC(Cc2ccccc2)CC1	-11.1%	23.1µM*	?	-11.0	-1.1%	?
CC1=C[C@@H](CNS(C)(=O)=O)[C@H](C(C)C)C[C@H]1Cc1nc2ccc(F)cc2[nH]1	/	/	/	/	/	22.5%[176 µM]
COc1ccc(S(=O)(=O)N2CCCC(C(=O)Nc3cccnc3)C2)cc1Cl (stereo not drawn)	?	14.6µM*	16.4µM*	-15.3	0.7%	?
CC(=O)c1ccc(N2C(=O)N(Cc3cc(C)ccc3C)c3ccccc3S2(=O)=O)cc1	/	18.4µM*	23.1µM*	/	/	-18.0%
FC(F)(F)c1ccccc1Cc1c(-c2ccc(Cl)cc2)nc2ccc(Br)cn12	-7.2%	?	?	-9.2	?	39.8µM*
Nc1nccc(N2C[C@H]3CN(C(=O)C4CCC4)C[C@@]3(C(=O)O)C2)n1	/	/	/	/	/	-3.5%
O=C(N/N=C/c1cccc2cccnc12)c1ccccc1O	?	4.11µM*	5.17µM*	227.7	?	0.0%
CC(Sc1nncn1C)C(=O)Nc1ccc(N2CCCCC2)cc1 (stereo not drawn)	8.5%	13.6%	0.4%	-6.7	12.2%	-18.5%
OC[C@@H]1CN(CCNc2ccccc2)C[C@H](n2cnc3c(NCc4ccncc4)ncnc32)O1	0.3%	-6.9%	-25.7%	3.7	-1.6%	-13.7%
N#CCN(C(=O)/C=C/c1ccc(Br)s1)C1CC1	/	/	/	/	/	0.5%
Cc1cc(C)n(-c2nnc(C)n2/N=C/c2ccccc2OCc2ccccc2Cl)n1	-23.1%	20.6µM*	?	-6.0	-5.6%	159.9%
COc1ccc(/C=C2\SC(=S)N(CCCCCC(=O)Nc3cc(C)on3)C2=O)cc1OC	5.0%	-28.2%	-18.2%	-1.0	-3.6%	-6.6%
O=C(CSc1nc(-c2ccc(F)cc2)[nH]c1-c1ccc(F)cc1)Nc1ccc2c(c1)OCO2	/	23.1µM*	16.4µM*	/	/	-27.0%
Cc1ccc(/C=N/NC(=O)c2cccs2)s1	1.0%	-7.9%	-20.4%	-4.1	-1.3%	8.2%
COc1c(S(=O)(=O)N2CCCCC2)ccc2c(S(=O)(=O)N3CCCCC3)cccc12	5.6%	23.1µM*	16.4µM*	-23.1	7.4%	-21.9%
CC(=O)Nc1ccc(C2=NNC(=Nc3cccc(S(=O)(=O)N(C)C)c3)SC2)cc1	?	5.8µM*	6.51µM*	-79.4*	?	/
CN(C)S(=O)(=O)c1ccc(NC(=O)CN2CCN(C(c3ccccc3)c3ccccc3)CC2)cc1	-4.3%	20.6µM*	?	11.1	-4.8%	6.0%
O=C(Oc1c(-c2ccccc2)c(=O)n2c3c(cccc13)CC2)c1ccc(Cl)cc1	13.3%	20.6µM*	-22.7%	14.9	21.6%	276.7%
O=C(c1ccccc1F)N1CCC2CC1c1cc(-c3ccc4c(c3)OCO4)ccc12 (stereo not drawn)	?	20.6µM*	?	18.4	?	-12.1%
Cc1nc2c(-c3ccccc3)c(C)nn2c(C)c1CCC(=O)N1CCOCC1	?	-19.0%	-6.3%	-8.6	1.5%	-11.9%
CCOc1cc(C(=O)Nc2ccccc2F)cc(Br)c1OCC	4.1%	?	20.6µM*	0.0	7.0%	-10.5%
O=C(CSc1nc(=O)n(CCCN2CCOCC2)c2c1CCC2)Nc1ccc([N+](=O)[O-])cc1	0.6%	-5.5%	-1.0%	-18.3	-7.4%	7.4%
CC1CCCC/C1=N\NC(=S)Nc1cccnc1 (stereo not drawn)	7.2%	-0.4%	-6.6%	9.8	25.5%	-27.9%
COc1ccc(-c2cccc(NS(=O)(=O)c3cc(C)ccc3OC)c2)nn1	/	23.1µM*	16.4µM*	/	/	-17.1%
CCOc1ccc(/C=C/c2ccc3ccccc3[n+]2C)cc1OCC	/	2µM*	3.98µM*	/	/	/
